# Data from PubChem BioAssay (EPA / NIEHS).
# Calls of active or inactive are those of the source. How the source made its calls: active means hit-call score of the fitted dose curve at least 0.9, where 1 is the maximum; inactive means score below 0.9.
# Assay: APR_HepG2_CellLoss_72hr: Apredica 72-hour HepG2 Assay for Cell Loss (AID 2282915)
# Conditions: high-content imaging
# Protocol: APR_HepG2_72hr is a cell-based, multiplexed-readout assay that uses HepG2, a human liver cell line, with measurements taken at 72 hours after chemical dosing in a 384-well plate.APR_HepG2_CellLoss_72hr is one of 10 assay component(s) measured or calculated from the APR_HepG2_72hr assay. It is designed to make measurements of cell number, a form of viability reporter, as detected with fluorescence intensity signals by HCS Fluorescent Imaging technology.Data from the assay component APR_HepG2_CellLoss_72hr was analyzed into 1 assay endpoint. This assay endpoint, APR_HepG2_CellLoss_72hr, was analyzed with bidirectional fitting relative to DMSO as the negative control and baseline of activity. Using a type of viability reporter, measures of all nuclear dna for gain or loss-of-signal activity can be used to understand the viability at the cellular-level. Furthermore, this assay endpoint can be referred to as a secondary readout, because this assay has produced multiple assay endpoints where this one serves a viability function. To generalize the intended target to other relatable targets, this assay endpoint is annotated to the cell cycle intended target family, where the subfamily is proliferation.
# Cells were treated with dimethyl sulfoxide (DMSO) as a solvent control at a final concentration of 0.5% v/v or with compounds in DMSO with a resulting final DMSO concentration of 0.5% v/v. Compound treatment was done at concentrations of 0.39, 0.78, 1.56, 3.12, 6.24, 12.5, 25, 50, 100, and 200 uM in duplicate on each plate. Cells were treated with compounds for 1, 24, or 72 hr. Carbonyl […] m-chloro-phenylhydrazone (CCCP) and taxol were used as positive controls for mitochondrial function and cytoskeletal stability, respectively; DMSO served as the negative control for this experiment. Cells were fixed by the direct addition of 50 uL formaldehyde in Hank's Balanced Salt Solution (HBSS) to a final concentration of 3.7%. After incubation in the fixation medium for 30 min at room temperature (293-298 K), cells were rinsed twice with HBSS and treated with cell permeabilization buffer (16 uL of 0.5% Triton X-100) for 10 min at room temperature (293-298 K) before labeling. For mitochondrial membrane potential and mitochondrial measurements, pre-fixed cells were incubated with 50 uL of MitoTracker Red CMXRos (Invitrogen) at a concentration of 250 nM for 30 min before fixation. In the remaining cases, post-fixed cells were labeled by incubation with a multiplexed mixture of primary antibodies in HBSS for 60 min at room temperature (293-298 K) to detect immunoreactivity of c-Jun (1:500), phospho-histone H3 (1:100), phospho-histone H2A.x (1:200), p53 (1:400), alpha-tubulin (1:200) and Hoechst 33342 (2 ug/mL). Cells were labeled for multiplexed imaging on two separate plates: a) Hoechst 33342, MitoTracker Red, phospho-histone H3, and alpha-tubulin, and b) Hoechst 33342, phospho-histone H2A.x, and c-Jun. A final rinse with HBSS (50 uL) was performed before analysis. The primary and secondary antibodies for the proteins were phospho-histone H3 (rabbit anti-phospho-histone H3 and FITC-donkey anti-rabbit IgG), phospho-histone H2A.x (mouse anti-phospho-histone H2A.x and FITC-donkey anti-mouse IgG), c-Jun (rabbit anti-phospho-c-Jun and Cy3-donkey anti-rabbit IgG), p53 (sheep anti-p53 and Cy5-donkey anti-sheep IgG), alpha-tubulin (mouse anti-alpha-tubulin and Cy5-donkey anti-mouse IgG). These antibodies are available as the CellCiphr HepG2 assay kit (Millipore).Digital images of each well were captured using a Cellomics ArrayScan VTI (Thermo Scientific Cellomics) (0.8 NA objective, 0.63x optical coupler, and XF-93 filter set) at 20x magnification. The images were acquired using the autofocus feature of the ArrayScan instrument, which entails the following steps. First, the camera focuses on channel 1 (Hoechst 33342), where nuclei are identified. Second, a Z offset of 1 um is used for capturing mitochondria (MitoTracker Red). […]
SMILES,outcome,AC50
CC(C)=CCCC(C)=CC=O,inactive,–
On1ccccc1=S,–,5.34 µM (active)
CC(C)CCCCCCOC(=O)c1ccc(C(=O)OCCCCCCC(C)C)c(C(=O)OCCCCCCC(C)C)c1,inactive,–
Cc1[nH]cnc1C[C@H]1CCc2c(C)c3ccccc3n2C1=O,–,24.5 µM (active)
CC(C)(O)c1coc(S(=O)(=O)NC(=O)Nc2c3c(cc4c2CCC4)CCC3)c1,inactive,–
C1=CCCC=CCCC=CCC1,inactive,–
CN(C)c1ccc(Cc2ccc(N(C)C)cc2)cc1,–,45.2 µM (active)
COc1ccc(-n2nc(C(F)F)cc2-c2ccc(S(C)=O)cc2)cc1 (stereo not given),–,72.8 µM (active)
COC(=O)CC(=O)OC,inactive,–
Nc1ccc(Nc2ccccc2)cc1,–,40.1 µM (active)
COCCOc1cc2cc(C(=O)NC3CCN(C(C)C)CC3)n(CC(=O)Nc3ccc(Cl)cn3)c2cn1,–,93.1 µM (active)
CCc1cc(SCc2sc(-c3ccc(C(F)(F)F)cc3)nc2CN2CCN(c3ccc(OC)cc3)CC2)ccc1OCC(=O)O,–,39.5 µM (active)
CC1=CC(=O)CC(C)(C)C1,inactive,–
O=c1n(CC2CO2)c(=O)n(CC2CO2)c(=O)n1CC1CO1 (stereo not given),–,10.7 µM (active)
CCOC(=O)c1ccc(C2CCC(NC[C@H](O)COc3ccc(O)c(NS(C)(=O)=O)c3)CC2)cc1 (stereo not given in full),–,25 µM (active)
Cn1c(=O)cc(Oc2ccc(F)cc2F)c2cnc(NCC(C)(C)O)nc21,inactive,–
COc1ccc2sc(C(=O)Nc3nnn[nH]3)c(OC(C)C)c2c1,–,39.9 µM (active)
O=C1CCC(N2C(=O)c3ccccc3C2=O)C(=O)N1 (stereo not given),inactive,–
Clc1nc(Cl)c(Cl)c(Cl)c1Cl,–,72 µM (active)
CC(C)=CCCC(C)CCO (stereo not given),–,0.0391 µM (active)

SMILES,outcome,AC50
CCNc1ccccc1,inactive,–
CC(O)CN(CCN(CC(C)O)CC(C)O)CC(C)O (stereo not given),inactive,–
O=C1CCCCCN1,inactive,–
CCOCCO,inactive,–
O=C1OC(=O)C2C3C=CC(C3)C12 (stereo not given),inactive,–
C=CCCCCCCCCC(=O)O,inactive,–
CCCCCCc1ccc(O)cc1O,–,71.5 µM (active)
CC(=O)c1ccc2c(c1)[C@H](NC(=O)c1ccc(F)cc1)[C@@H](O)C(C)(C)O2,inactive,–
C1N2CN3CN1CN(C2)C3,inactive,–
Oc1ccc2c(c1)-c1ccccc1C2,–,86.1 µM (active)
CC/C(=C\C(=N/O)C(N)=O)C(C)[N+](=O)[O-] (stereo not given),inactive,–
COc1cccc(-c2ccc(/C=C\CN3CCCCCC3)cc2Cl)c1,–,28.6 µM (active)
CCC(C)(C)C(=O)O[C@H]1C[C@@H](C)C=C2C=C[C@H](C)[C@H](CC[C@@H]3C[C@@H](O)CC(=O)O3)[C@H]21,–,26.8 µM (active)
O=C(NS(=O)(=O)/C=C/c1ccccc1)c1ccc(F)cc1Cl,inactive,–
O=C(CCCCCCCCc1cccnc1)N1CCC(C=C(c2ccccc2)c2ccccc2)CC1,inactive,–
O=C(OC[C@H]1O[C@@H](OC(=O)c2cc(O)c(O)c(OC(=O)c3cc(O)c(O)c(O)c3)c2)[C@H](OC(=O)c2cc(O)c(O)c(OC(=O)c3cc(O)c(O)c(O)c3)c2)[C@@H](OC(=O)c2cc(O)c(O)c(OC(=O)c3cc(O)c(O)c(O)c3)c2)[C@@H]1OC(=O)c1cc(O)c(O)c(OC(=O)c2cc(O)c(O)c(O)c2)c1)c1cc(O)c(O)c(OC(=O)c2cc(O)c(O)c(O)c2)c1,–,21.4 µM (active)
Cn1c(=O)c2c(ncn2C)n(C)c1=O,inactive,–
O=C(O)CCN(C1(C(=O)NO)CCCC1)S(=O)(=O)c1ccc(Oc2ccc(F)cc2)cc1,inactive,–
CC[C@H](C)C(=O)O[C@H]1C[C@@H](C)C=C2C=C[C@H](C)[C@H](CC[C@@H]3C[C@@H](O)CC(=O)O3)[C@H]21,–,31.1 µM (active)
COC(=O)c1c(Cl)c(Cl)c(C(=O)OC)c(Cl)c1Cl,inactive,–
